# Source: PubChem BioAssay (Tox21)
# Inconclusive results are not listed. Calls of active or inactive are those of the source. The call rests on the fitted dose curve; in most records, active means well fitted cell-killing curve with a large enough effect in the repeat runs; inconclusive means weak or mixed curves, or effect the other way; inactive means flat fitted curve, though single readings scatter.
# Test: cAMP Responsive Elements (CRE) small molecule antagonists, cell-based qHTS assay: qHTS cell viability counter screen (AID 2060913); further: nearly all actives have a fitted effect of over 40% in size
# Details: CRE-bla HEK293T viability, CellTiter-Glo luminescence, 5 h; series mostly up to 92.4 µM; viability change, negative = cytotoxic: at the top concentration
# Source text: U.S. Tox21 Program National Center for Advancing Translational Sciences [NCATS] Division of Preclinical Innovation [DPI] U.S. Environmental Protection Agency [EPA] National Institutes of Environmental Health Sciences [NIEHS] National Toxicology Program [NTP] U.S. Food and Drug Administration [FDA] Tox21 Assay Overview: CREB (cyclic-AMP Responsive Element Binding Protein) is a cellular transcription factor. It binds to certain DNA sequences called cAMP Responsive Elements (CRE) and regulates the transcription of the genes. […] This cell line can be used to find agonists/antagonists of the cyclic AMP signaling pathway. The activation of the report gene under culture conditions can be detected by fluorescence intensity. This cell line has been used to screen the Tox21 10K compound library to identify agonists that induce oxidative stress. The cytotoxicity of the Tox21 compound library against the CRE-bla cell line was tested in parallel by measuring the cell viability using CellTiter-Glo assay (Promega, Madison, WI) in the same wells.
# Tox21 Assay Protocol Summary: CRE-bla Hek 293T cells were suspended in assay medium (DMEM containing 10% dialyzed FBS, 0.1 mM NEAA, 1 mM sodium pyruvate and 25 mM HEPES) and dispensed at 2,000 cells/4 uL /well into 1536-well black wall/clear bottom plates using a Multidrop Combi (ThermoFisher Scientific, Waltham, MA) dispenser. After the assay plates were incubated at 37 C/5% CO2 for 18 hrs, 23 nL of compounds dissolved in DMSO, positive controls or DMSO only was transferred to the assay plate by a pintool workstation (Kalypsys, San Diego, CA), followed by addition of 1 uL of 1.25uM NKH477 (0.25 uM as final concentration) in assay medium using a Flying Reagent Dispenser (Aurora Discovery, San Diego, CA). The plates were incubated at 37 C and 5% CO2 for 3 hrs. Then 1 uL of LiveBLAzer B/G FRET substrate (Invitrogen, Carlsbad, CA) was added to each well using Bioraptr Flying Reagent Dispenser (FRD, Aurora Discovery, San Diego, CA). The plates were incubated at room temperature for 2 h, then fluorescence intensities were measured using an Envision plate reader (PerkinElmer, Shelton, CT) at Excitation 405nm, Emission 460nm and 530nm. The % activity was determined from the ratio of 460nm/530nm. For cell viability readout that measures cytotoxicity, 4 uL /well of CellTiter-Glo reagent was added into the assay plates using Bioraptr FRD. After 30 min incubation at room temperature, the luminescence intensity in the assay plates was measured using a ViewLux (PerkinElmer, Shelton, CT) plate reader.
# On the % scale 0 is the no-effect control and ±100 the full control effect; potency means the concentration at half of the fitted maximal effect.
Compound,"viability change, negative = cytotoxic",Potency
C=CCn1c(=O)n([C@@H]2O[C@H](CO)[C@@H](O)[C@H]2O)c2nc(N)[nH]c(=O)c21,10.1% [at 42.5 µM] (inactive),–
Cc1cccc(CN2CCN(C(c3ccccc3)c3ccc(Cl)cc3)CC2)c1 (stereo not given),-8.6% [at 42.5 µM] (inactive),–
COc1ccc(CCN(C)CCCC(C#N)(c2cc(OC)c(OC)c(OC)c2)C(C)C)cc1OC (stereo not given),-2.68% [at 42.5 µM] (inactive),–
O=C1C(c2[nH]c3ccc(S(=O)(=O)O)cc3c2O)=Nc2ccc(S(=O)(=O)O)cc21,-2% (inactive),–
CSc1ccc(C=O)cc1,7.95% (inactive),–
CC(=O)Nc1ccc(OCC(O)CNC(C)C)cc1 (stereo not given),-0.581% [at 42.5 µM] (inactive),–
CCCN(C1CCN(C(=O)C2CCNCC2)CC1)[C@@H]1CCc2ccc(OC)cc2C1,-1.04% (inactive),–
Cc1ccc2sc3cccc(C)c3c2c1,-6% (inactive),–
c1ccc2scnc2c1,–,inactive
CC(=O)OCc1ccccc1,2.9% (inactive),–
C[N+](C)(C)CCOC(N)=O,-0.465% [at 42.5 µM] (inactive),–
C[Si]1(C)O[Si](C)(C)O[Si](C)(C)O[Si](C)(C)O[Si](C)(C)O1,2.92% (inactive),–
COc1cc(CCC(C)=O)ccc1O,15.2% (inactive),–
CN1C(=O)c2ccccc2C1=O,-9.28% (inactive),–
Cc1ccc2cccnc2c1,1.44% (inactive),–
O=C(/C=C/c1ccc([N+](=O)[O-])cc1)c1ccccc1,3.55% (inactive),–
Nc1cc(=O)[nH]c(N)n1,8.59% [at 42.5 µM] (inactive),–
CC(C)OCC1CO1 (stereo not given),2.73% (inactive),–
Cc1noc(NS(=O)(=O)c2ccc(N)cc2)c1C,–,inactive
C=C(C)C(=O)OCCC(C)OC(=O)C(=C)C (stereo not given),0.175% (inactive),–

Compound,"viability change, negative = cytotoxic",Potency
CCCC(=O)c1cc(O)c(O)cc1O,-0.0407% (inactive),–
CCN(CC)C(C)CN1c2ccccc2Sc2ccccc21 (stereo not given),-1.71% [at 42.5 µM] (inactive),–
O=C(/C=C/c1ccc(O)c(O)c1)O[C@@H]1C[C@@](OC(=O)/C=C/c2ccc(O)c(O)c2)(C(=O)O)C[C@@H](O)[C@@H]1O,-1.55% [at 42.5 µM] (inactive),–
O=C(CCOCCOCCOCCOCCC(=O)Nc1c(I)cc(I)c(C(=O)O)c1I)Nc1c(I)cc(I)c(C(=O)O)c1I,2.57% [at 42.5 µM] (inactive),–
C=C1C(CCl)(CCl)C2(Cl)C(Cl)C(Cl)C1(Cl)C2(Cl)Cl (stereo not given),–,60.4 µM (active)
Cc1nc2n(c(=O)c1CCN1CCC(C(=O)c3ccc(F)cc3)CC1)CCS2,13.4% [at 42.5 µM] (inactive),–
O=C1CCCCCCCCCCCN1,–,inactive
CC(C)NC(=O)c1ccccc1N,0.608% (inactive),–
CC[C@H]1CN2CCc3cc(OC)c(OC)cc3[C@@H]2C[C@@H]1C[C@H]1NCCc2cc(OC)c(OC)cc21,-0.502% (inactive),–
C=CCCCCCCC=C,1.16% (inactive),–
CC(C)OC(=O)c1cc2c(OCC(O)CNC(C)(C)C)cccc2[nH]1 (stereo not given),13% [at 42.5 µM] (inactive),–
c1ccc(-c2nn[nH]n2)cc1,0.802% (inactive),–
O=C(c1cc(O)c(O)c(O)c1)c1ccc(O)c(O)c1O,–,inactive
CC(O)CCCCn1c(=O)c2c(ncn2C)n(C)c1=O (stereo not given),0.85% [at 42.5 µM] (inactive),–
CCCCS,1.87% (inactive),–
C/C=C1/CC2C=CC1C2 (stereo not given),–,inactive
O=c1[nH]c2ccccc2c(=O)n1CCCl,0% [at 42.5 µM] (inactive),–
CCCCC[Si](OCC)(OCC)OCC,-2.09% (inactive),–
Cc1c(C)c([N+](=O)[O-])c(C(C)(C)C)c([N+](=O)[O-])c1C,-15.5% (inactive),–
CC(=O)CC(=O)Nc1ccc(S(=O)(=O)O)cc1,-1.07% (inactive),–
